# Measurements reported in PubChem BioAssay AID463173 (ICCB-Longwood Screening Facility, Harvard Medical School, 2010).
# Among all 52,000 compounds or so, about 4,300 (8.3%) were called active. The sample as a whole holds a higher share of actives than the screen did. Unmarked numbers belong to inactive results. Cut-off read from the data, not from the text of the source: active = survival mostly below about 52% (no sharp cut-off); inactive = mostly above about 56%.
# System: DeltatarO mutant
# Assay: growth inhibition of S. aureus wild type versus tarO mutant, primary screen, teichoic acid synthesis inhibitors, RN4220, OD600 (AID 463173)
# Settings: OD600, 18 h, stronger effect = lower value, screened at 18.75 µg/mL (by protocol)
row,SMILES,survival
1,CCOc1ccc(NC(=O)c2sc3nc4c(c(-c5ccccc5)c3c2N)C(=O)CC(C)(C)C4)cc1,49%
2,CCc1ccc(CNC(=O)CN2C(=O)CCn3nc(-c4cn(C)c5ccccc45)cc32)cc1,81%
3,Cc1ccc(Nc2c3c(nc4nncn24)CCC3)cc1,62%
4,CCOC(=O)c1cccc(NC(=O)c2ccc3c(c2)nnn3CC)c1,66%
5,O=C(CSc1ncc(-c2ccccc2)[nH]1)Nc1ccc(Cl)cc1,36% (active)
6,CC(C)OCCCNC(=O)C(=O)Nc1c2c(nn1-c1ccccc1)CS(=O)(=O)C2,-5% (active)
7,Cc1ccc(-c2nc3ccccn3c2Nc2c(C)cccc2C)o1,-2% (active)
8,Cc1cc(C)cc(N2C(=O)CSC23C(=O)N(CC(=O)Nc2ccc(F)cc2F)c2ccccc23)c1 (configuration not stated),99%
9,O=C(Nc1ccccc1C(F)(F)F)C1CCN(S(=O)(=O)Cc2ccccc2)CC1,75%
10,Cc1ccc(CCNC(=O)c2ccc3c(Cl)c4c(nc3c2)CCCC4)cc1,61%
11,O=C(CC1N=C2c3ccccc3N=C(SCc3ccccc3Cl)N2C1=O)NCc1cccs1 (configuration not stated),66%
12,CCOC(=O)c1c(NC(=O)c2noc3c2CC(C(C)(C)C)CC3)sc2c1CCCC2 (configuration not stated),66%
13,Nc1cccc(-c2cn3ccccc3n2)c1,96%
14,CCOC(=O)c1nnc2c(-c3ccc(Cl)cc3)c(C)nn2c1C,49%
15,CC1=C(C(N)=O)C(c2cccc(Br)c2)n2nc(SCc3ccccc3)nc2N1 (configuration not stated),76%
16,Cc1cccc(C(=O)Nc2sc3c(c2C(=O)O)CCCC3)c1,23% (active)
17,CCN(CC)S(=O)(=O)c1ccc(C(=O)NCCSc2c(-c3ccc(F)cc3)[nH]c3ccccc23)cc1,69%
18,CCS(=O)(=O)N1CCc2cc(C(=O)NCc3ccccc3Cl)ccc21,89%
19,CCCSc1ncc(Cl)c(C(=O)N2CCN(c3ccc(OC)cc3)CC2)n1,49%

row,SMILES,survival
1,CCOC(=O)c1c(NC(=O)c2cc3nc(-c4ccc(OC)cc4)cc(C(F)(F)F)n3n2)sc2c1CCC(C)C2 (configuration not stated),95%
2,O=c1c2cc3c(cc2nc2sc(Nc4cccc([N+](=O)[O-])c4)nn12)OCO3,123%
3,COc1ccccc1NC(=O)c1cc2c([nH]c1=O)CC(C)(C)CC2=O,90%
4,CCOC(=O)Cc1c(C)nc2c(-c3ccc(Cl)cc3)c(C(F)(F)F)nn2c1C,63%
5,Cc1cc(C)c(NC(=O)CSc2nc3ccncc3[nH]2)c(C)c1,119%
6,COC(=O)c1c(NC(=O)c2nc(SCc3ccccc3C)ncc2Cl)sc2c1CCCC2,111%
7,Cc1ccc(Nc2cc(C(=O)NCc3cccs3)c3ccccc3n2)c(C)c1,72%
8,COc1cc(OC)c(NC(=O)CSC2=Nc3ccccc3N=C(c3ccc(F)cc3)C2)cc1Cl,65%
9,COc1cccc(CN(C(=O)c2oc3cc(C)ccc3c2C)C2CCS(=O)(=O)C2)c1 (configuration not stated),57%
10,CCC(Oc1ccccc1)C(=O)Nc1cccc(OCc2cc(=O)n3cccc(C)c3n2)c1 (configuration not stated),128%
11,Cc1ccc(CNC(=O)c2c(-c3cccc(Br)c3)noc2C)o1,87%
12,CCOc1ccc(CC(=O)Nc2ccc3nc(N4CCCCC4)cc(C)c3c2)cc1OCC,92%
13,O=C(NCc1noc2ccccc12)N1CCN(c2ccccc2F)CC1,40%
14,CC1CCCN(CCCNC(=O)c2cc3c(Cl)nc4ccccc4c3s2)C1 (configuration not stated),125%
15,Cc1ccc(C(=O)COC(=O)c2cccc(NC(=O)c3ccc(Cl)cc3Cl)c2)cc1,61%
16,COc1ccc(Nc2cc(C)c3cc(NC(=O)c4cc(OC)cc(OC)c4)ccc3n2)cc1,94%
17,Cc1ccc(OC(=O)c2ccc3snnc3c2)cc1,115%
18,CCc1ccccc1NS(=O)(=O)c1ccc2[nH]cc(C(=O)NC3CCCC3)c(=O)c2c1,33% (active)
19,COc1ccc(NC(=O)CCCN2C(=O)C(c3ccccc3)Oc3cccnc32)c(OC)c1 (configuration not stated),81%

row,SMILES,survival
1,CCOc1ccc(NC(=O)CN2CCSc3ccc(S(=O)(=O)N4CCCC4)cc32)cc1,76%
2,CCn1cc(C(=O)N2CCN(c3ccc(C(C)=O)cc3)CC2)c2cc(OC)c(OC)cc2c1=O,164%
3,CN(C)c1ccc(C(CNS(=O)(=O)c2ccc(F)cc2)N2CCOCC2)cc1 (configuration not stated),92%
4,COc1ccccc1N1CCN(C(=O)Cc2c(C(=O)O)c(C)cn2C)CC1,-5% (active)
5,COc1ccc(Nc2c3c(nc4ccc(NC(=O)/C=C/c5cccc(OC)c5OC)cc24)CCCC3)cc1OC,66%
6,CCN(CC)S(=O)(=O)c1ccc2c(c1)N(CC(=O)Nc1cccc(C(C)=O)c1)C(=O)CO2,84%
7,Cc1ccc(C(=O)Nc2c(C(=O)NC(C)(C)C)oc3ccccc23)cc1,32% (active)
8,O=C(Nc1nnc(S(=O)(=O)N2CCCCCC2)s1)c1ccccc1Cl,38% (active)
9,COc1ccc(S(=O)(=O)N2CCN(C)CC2)c(Cl)c1Cl,75%
10,CCOc1ccccc1NC(=O)CSc1c2c(nc3ccc(Cl)cc13)CCCC2,45% (active)
11,COc1ccc(C(=O)/C=C/c2cn(CC(O)CN3CCc4ccccc43)c3ccccc23)cc1 (configuration not stated),58%
12,Cc1ccccc1-c1nc2cc(NC(=O)COc3ccc(F)cc3)ccc2o1,56%
13,Cc1ccccc1OCCCCn1c(-c2ccc(Cl)cc2)nc2ccccc2c1=O,71%
14,COc1ccc(C(=O)Nc2ccc3oc(-c4cccnc4)nc3c2)cc1OC,62%
15,CC(CNC(=O)CCCn1c(=O)c2cccn2c2cccnc21)c1ccccc1 (configuration not stated),95%
16,Cc1ccc(NC(=O)CCN2CCN(CCO)CC2)cc1C,54%
17,N#Cc1ccc(NC(=O)c2ccc3c(c2)nnn3C2CCCC2)cc1,126%
18,CCOc1cccc(C(=O)Nc2ccc3oc(-c4cccnc4)nc3c2)c1,56%
19,CC(=O)Nc1ccc(NS(=O)(=O)c2c(C)nc3sccn3c2=O)cc1,61%
